The nature of assay [1]: ATG_GRE_CIS: Attagene CIS-FACTORIAL HepG2 Assay for human Glucocorticoid Response Elements (GRE) (AID 2282947). The note with it: HepG2 GRE cis-reporter, Attagene multiplex mRNA; actives raise or lower the signal. The gist of the method:
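Fluorescence intensity of reporter-specific cDNA fragments, separated by capillary electrophoresis, provides the signal. Constructs carry cis-regulating promoters in transiently transfected HepG2 liver cells; 24 h incubation; fitting is bidirectional against DMSO.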

Assay [2] in a line: ATG_ISRE_CIS: Attagene CIS-FACTORIAL HepG2 Assay for human Interferon Regulatory Factor 1 (IRF1) binding to an Interferon-Stimulated Response Element (ISRE) (AID 2282948). The note with it: HepG2 ISRE cis-reporter (Attagene), mRNA transcription readout; actives raise or lower the signal. The gist of the method: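 Signal reflects induction or loss of ISRE-linked reporter mRNA in transiently transfected HepG2 cells after a 24 h treatment, detected by fluorescent RT-PCR fragments on capillary electrophoresis and normalised to DMSO.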

Assay [3] can be described thus: ATG_M_32_CIS: Attagene CIS-FACTORIAL HepG2 Assay for M32 Transcription Factor (Internal Marker) (AID 2282949).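 Note: background control marker of the multiplexed CIS panel rather than a real target.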 Conditions: HepG2 Attagene cis-factorial M32 reporter, mRNA; actives raise or lower the signal. In outline:
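HepG2 human liver cells transiently transfected with cis-promoter-driven multiple reporter transcription units, dosed 24 h. Reporter mRNA quantified by RT-PCR, FAM-labelled primer extension, HpaI digest and capillary electrophoresis; bidirectional fit versus DMSO baseline.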

The nature of assay [4]: ATG_M_06_CIS: Attagene CIS-FACTORIAL HepG2 Assay for M06 Transcription Factor (Internal Marker) (AID 2282950). The note with it: HepG2 Attagene CIS-FACTORIAL M06 internal marker reporter; actives raise or lower the signal. In outline:
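HepG2 liver cells, 24 h exposure. Reporter transcripts from transfected cis-element constructs quantified by RT-PCR/capillary electrophoresis fluorescence. Bidirectional curve fit against DMSO.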

The target of assay [5] is Hypoxia-inducible factor 1-alpha (Homo sapiens) (UniProt Q16665). In words: ATG_HIF1a_CIS: Attagene CIS-FACTORIAL HepG2 Assay for human Hypoxia Inducible Factor 1 (HIF1A) (AID 2282951). The note with it: HepG2 Attagene cis-factorial HIF1a reporter transcription; actives raise or lower the signal. The gist of the method:
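Dosed 24 h, transfected HepG2 cells yielded total RNA whose reporter transcripts were RT-PCR-amplified and sized by capillary electrophoresis using fluorescent labelling; DMSO defined baseline, with gain and loss of signal both fitted.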

The target of assay [6] is Hepatocyte nuclear factor 6 (Homo sapiens) (UniProt Q9UBC0). Put plainly: ATG_HNF6_CIS: Attagene CIS-FACTORIAL HepG2 Assay for human Hepatocyte Nuclear Factor 6 (HNF6) (AID 2282952). The note with it: HepG2 Attagene cis-factorial HNF6 reporter transcription; actives raise or lower the signal. The gist of the method: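 Activity values derive from bidirectional fitting against DMSO of reporter mRNA levels, measured by capillary electrophoresis of labelled RT-PCR products from HepG2 cells exposed 24 h.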

The target in assay [7] is Heat shock factor protein 1 (Homo sapiens) (UniProt Q00613). In words: ATG_HSE_CIS: Attagene CIS-FACTORIAL HepG2 Assay for human Heat Shock Transcription Factor 1 (HSE) (AID 2282953). Conditions: HepG2 HSE cis-reporter, Attagene RNA transcription; actives raise or lower the signal. The gist of the method:
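Endogenous transcription factor activity captured via cis-promoter reporter units transfected into HepG2; treatment lasted 24 h. Fluorescence intensity of reporter fragments analysed with bidirectional curve fitting, DMSO baseline.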

Assay [8] can be described thus: ATG_MRE_CIS: Attagene CIS-FACTORIAL HepG2 Assay for human Metal Responsive Element (MRE) (AID 2282954). The note with it: HepG2 MRE cis-reporter transcription, Attagene multiplex; actives raise or lower the signal. In outline:
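Measured here is mRNA induction from an MRE cis-element reporter in HepG2 after 24 h, quantified by fluorescence of labelled RT-PCR products on capillary electrophoresis; gain- and loss-of-signal fits use DMSO as baseline.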

A short description of assay [9]: ATG_PBREM_CIS: Attagene CIS-FACTORIAL HepG2 Assay for human Phenobarbital-responsive Enhancer Module (PBREM) (AID 2282955). Conditions: HepG2 PBREM cis-reporter, Attagene multiplexed transcription; actives raise or lower the signal. The gist of the method: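 Transfected liver-derived HepG2 cells exposed 24 h; PBREM reporter transcript quantified via RT-PCR and capillary electrophoresis, with activity in either direction referenced to DMSO.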

Assay [10] has as its target Paired box protein Pax-6 (Homo sapiens) (UniProt P26367). In words: ATG_Pax6_CIS: Attagene CIS-FACTORIAL HepG2 Assay for human Paired Box 6 (PAX6) (AID 2282956). Conditions: HepG2 CIS-FACTORIAL PAX6 reporter transcription, RNA readout; actives raise or lower the signal. The gist of the method: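 Values derive from bidirectional curve fitting of reporter mRNA signal relative to DMSO. HepG2 cells bearing transfected cis-regulated MRTUs were exposed for 24 h; transcripts were read by RT-PCR and capillary electrophoresis.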

Assay [11] in a line: ATG_PXRE_CIS: Attagene CIS-FACTORIAL HepG2 Assay for human Pregnane X Receptor Element (PXRE) (AID 2282957). The note with it: HepG2 Attagene CIS-FACTORIAL PXRE reporter, mRNA; actives raise or lower the signal. In outline: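 Fluorescent capillary electrophoresis of amplified reporter cDNA gave the signal, collected 24 h after dosing HepG2 cells that held transfected cis-element reporter constructs.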

Assay [12] in a line: ATG_RORE_CIS: Attagene CIS-FACTORIAL HepG2 Assay for human RAR-related Orphan Receptor Element (RORE) (AID 2282959). Conditions: HepG2 Attagene cis-factorial RORE reporter, mRNA; actives raise or lower the signal. The gist of the method:
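Transiently transfected HepG2 reporter cells were treated 24 h. Reporter transcripts were detected by RT-PCR and capillary electrophoresis, with bidirectional fitting against DMSO.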

Assay [13] in a line: ATG_Sox_CIS: Attagene CIS-FACTORIAL HepG2 Assay for human SRY-box transcription factor (SOX) (AID 2282960). Conditions: HepG2 Attagene cis-factorial SOX reporter, mRNA; actives raise or lower the signal. In outline: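 Gain- or loss-of-signal endpoint, fitted bidirectionally with DMSO as negative control. Based on reporter mRNA from transfected HepG2 cells harvested 24 h post-treatment and quantified via RT-PCR and capillary electrophoresis.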

Assay [14] concerns the target Transcription factor Sp1 (Homo sapiens) (UniProt P08047). In words: ATG_Sp1_CIS: Attagene CIS-FACTORIAL HepG2 Assay for human Specificity Protein 1 (Sp1) (AID 2282961). The note with it: HepG2 Sp1 cis-reporter transcription, actives raise or lower the signal. The gist of the method: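 Endpoint reflects endogenous Sp1 transcriptional activity, not an exogenous fusion protein: HepG2 cells with transfected cis-regulated reporters, 24 h dosing, RT-PCR/capillary electrophoresis mRNA read-out, DMSO-normalised bidirectional fit.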

Assay [15] in a line: ATG_SREBP_CIS: Attagene CIS-FACTORIAL HepG2 Assay for human Sterol Regulatory Element Binding (SREBP) (AID 2282962). The note with it: HepG2 Attagene cis-factorial SREBP reporter, mRNA; actives raise or lower the signal. The gist of the method: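 Values derive from bidirectional curve fitting with DMSO as baseline. The underlying measurement is reporter mRNA from cis-element-regulated units in transiently transfected HepG2, quantified by RT-PCR and capillary electrophoresis after 24 h exposure.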

Assay [16] deals with Signal transducer and activator of transcription 3 (Homo sapiens) (UniProt P40763). Put plainly: ATG_STAT3_CIS: Attagene CIS-FACTORIAL HepG2 Assay for human Signal Transducer and Activator of Transcription 3 (STAT3) (AID 2282963). Conditions: HepG2, Attagene cis-factorial STAT3 reporter transcription; actives raise or lower the signal. The gist of the method:
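Fluorescence intensity of 6-FAM-labelled reporter fragments, separated by capillary electrophoresis after RT-PCR, gave the signal. Cells were HepG2 transfected with cis-element reporter units and treated 24 h; fitting was bidirectional relative to DMSO.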

Assay [17] can be described thus: ATG_TA_CIS: Attagene CIS-FACTORIAL HepG2 Assay for human TA Basal Promoter (AID 2282964). Conditions: HepG2 Attagene CIS-factorial TA basal promoter reporter; actives raise or lower the signal. In outline: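 Fluorescence from labelled RT-PCR reporter fragments, separated by capillary electrophoresis, gives the signal. Cells: HepG2 transiently carrying multiple reporter units, 24 h chemical dosing. Gain or loss relative to DMSO.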

A short description of assay [18]: ATG_TCF_b_cat_CIS: Attagene CIS-FACTORIAL HepG2 Assay for human T-Cell-Factor with beta-catenin (TCF/b-cat) (AID 2282965). The note with it: HepG2 TCF/beta-catenin cis-reporter transcription, actives raise or lower the signal. In outline:
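HepG2 cells transiently transfected with cis-promoter-driven multiplexed reporter units; reporter mRNA measured 24 h after dosing by RT-PCR, FAM labelling, HpaI digestion and capillary electrophoresis. Bidirectional fitting relative to DMSO baseline.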

Assay [19] is described as follows: ATG_PPRE_CIS: Attagene CIS-FACTORIAL HepG2 Assay for human Peroxisome Proliferator-activated Response Element (PPRE) (AID 2282958). Conditions: HepG2 PPRE cis-element reporter, Attagene transcription factor profiling; actives raise or lower the signal. In outline:
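Measured endpoint: PPRE-controlled reporter mRNA, detected by RT-PCR and capillary electrophoresis fluorescence, from transiently transfected HepG2 cells 24 h after dosing. Curves fitted in both directions using DMSO baseline.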

Molecules are shown by their SMILES. Activity calls are given as the source filed them. Rule for the calls: active = hit-call score of the fitted dose curve at least 0.9, where 1 is the maximum; inactive = score below 0.9.

The record followed here is PubChem BioAssay (EPA / NIEHS).

Sequence of Transcription factor Sp1 (Homo sapiens) (P08047 whole entry, looked up, the tested form may be a part): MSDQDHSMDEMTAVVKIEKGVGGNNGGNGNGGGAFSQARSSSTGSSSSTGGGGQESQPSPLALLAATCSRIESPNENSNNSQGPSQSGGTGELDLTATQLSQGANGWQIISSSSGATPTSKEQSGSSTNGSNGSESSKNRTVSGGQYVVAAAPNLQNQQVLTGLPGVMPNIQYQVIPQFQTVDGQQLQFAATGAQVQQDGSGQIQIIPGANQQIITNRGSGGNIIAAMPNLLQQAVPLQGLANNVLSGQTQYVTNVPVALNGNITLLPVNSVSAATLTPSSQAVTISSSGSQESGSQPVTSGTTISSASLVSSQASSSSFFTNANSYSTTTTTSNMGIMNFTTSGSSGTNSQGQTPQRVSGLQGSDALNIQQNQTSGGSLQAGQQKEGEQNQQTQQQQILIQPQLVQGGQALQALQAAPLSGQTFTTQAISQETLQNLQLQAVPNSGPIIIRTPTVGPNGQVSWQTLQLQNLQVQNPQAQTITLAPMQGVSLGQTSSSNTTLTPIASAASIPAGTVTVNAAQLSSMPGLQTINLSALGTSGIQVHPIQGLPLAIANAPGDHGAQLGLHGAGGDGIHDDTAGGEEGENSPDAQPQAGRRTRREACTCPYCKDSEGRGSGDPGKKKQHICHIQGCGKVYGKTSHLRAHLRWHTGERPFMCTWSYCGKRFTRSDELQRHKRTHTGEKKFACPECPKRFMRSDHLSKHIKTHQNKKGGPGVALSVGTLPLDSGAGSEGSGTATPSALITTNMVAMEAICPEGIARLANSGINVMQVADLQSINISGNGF
Sequence of Signal transducer and activator of transcription 3 (Homo sapiens) (P40763 whole entry, looked up, the tested form may be a part): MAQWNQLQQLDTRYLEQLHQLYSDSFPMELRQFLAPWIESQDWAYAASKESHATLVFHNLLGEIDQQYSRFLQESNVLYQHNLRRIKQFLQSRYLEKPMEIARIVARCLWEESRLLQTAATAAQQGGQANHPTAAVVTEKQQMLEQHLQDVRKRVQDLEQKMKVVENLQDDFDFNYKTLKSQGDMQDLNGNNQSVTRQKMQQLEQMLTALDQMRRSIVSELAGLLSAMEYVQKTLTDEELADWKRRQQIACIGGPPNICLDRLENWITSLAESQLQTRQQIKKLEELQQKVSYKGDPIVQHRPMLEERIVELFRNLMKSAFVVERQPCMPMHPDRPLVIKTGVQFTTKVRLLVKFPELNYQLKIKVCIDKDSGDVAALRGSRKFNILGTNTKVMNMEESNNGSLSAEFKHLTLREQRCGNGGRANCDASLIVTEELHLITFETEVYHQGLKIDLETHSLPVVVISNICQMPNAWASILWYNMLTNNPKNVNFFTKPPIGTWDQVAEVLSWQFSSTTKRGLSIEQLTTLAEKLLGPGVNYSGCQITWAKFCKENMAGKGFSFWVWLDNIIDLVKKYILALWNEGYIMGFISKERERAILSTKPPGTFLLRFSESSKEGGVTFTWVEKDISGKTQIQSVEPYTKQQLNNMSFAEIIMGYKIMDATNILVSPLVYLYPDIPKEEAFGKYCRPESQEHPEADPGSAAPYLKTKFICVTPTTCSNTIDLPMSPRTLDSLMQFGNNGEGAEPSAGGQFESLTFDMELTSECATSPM
Sequence of Hepatocyte nuclear factor 6 (Homo sapiens) (Q9UBC0 whole entry, looked up): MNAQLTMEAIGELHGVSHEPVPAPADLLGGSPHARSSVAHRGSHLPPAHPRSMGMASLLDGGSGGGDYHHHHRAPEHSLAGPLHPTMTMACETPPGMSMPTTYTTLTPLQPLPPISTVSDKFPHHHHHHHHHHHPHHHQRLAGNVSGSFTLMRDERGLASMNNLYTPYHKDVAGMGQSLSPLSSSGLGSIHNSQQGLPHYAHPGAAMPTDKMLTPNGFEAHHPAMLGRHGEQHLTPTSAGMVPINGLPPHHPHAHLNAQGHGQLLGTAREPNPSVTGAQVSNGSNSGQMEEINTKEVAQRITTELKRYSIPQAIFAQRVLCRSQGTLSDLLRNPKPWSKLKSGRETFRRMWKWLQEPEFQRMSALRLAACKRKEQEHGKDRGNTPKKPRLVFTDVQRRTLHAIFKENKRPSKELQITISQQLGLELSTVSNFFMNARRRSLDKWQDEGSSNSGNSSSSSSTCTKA
Sequence of Paired box protein Pax-6 (Homo sapiens) (P26367 whole entry, looked up): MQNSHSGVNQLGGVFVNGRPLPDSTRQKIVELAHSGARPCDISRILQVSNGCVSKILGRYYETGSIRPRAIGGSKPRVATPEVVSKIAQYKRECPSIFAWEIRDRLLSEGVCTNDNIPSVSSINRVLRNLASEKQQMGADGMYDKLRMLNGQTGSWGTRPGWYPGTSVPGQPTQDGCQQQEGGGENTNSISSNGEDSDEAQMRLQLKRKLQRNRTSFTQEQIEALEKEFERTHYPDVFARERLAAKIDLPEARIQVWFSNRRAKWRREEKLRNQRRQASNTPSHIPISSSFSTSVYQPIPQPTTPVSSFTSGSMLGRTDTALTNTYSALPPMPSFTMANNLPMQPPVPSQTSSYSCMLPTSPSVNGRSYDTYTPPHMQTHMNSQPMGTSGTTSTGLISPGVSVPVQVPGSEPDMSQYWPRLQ
Sequence of Hypoxia-inducible factor 1-alpha (Homo sapiens) (Q16665 whole entry, looked up): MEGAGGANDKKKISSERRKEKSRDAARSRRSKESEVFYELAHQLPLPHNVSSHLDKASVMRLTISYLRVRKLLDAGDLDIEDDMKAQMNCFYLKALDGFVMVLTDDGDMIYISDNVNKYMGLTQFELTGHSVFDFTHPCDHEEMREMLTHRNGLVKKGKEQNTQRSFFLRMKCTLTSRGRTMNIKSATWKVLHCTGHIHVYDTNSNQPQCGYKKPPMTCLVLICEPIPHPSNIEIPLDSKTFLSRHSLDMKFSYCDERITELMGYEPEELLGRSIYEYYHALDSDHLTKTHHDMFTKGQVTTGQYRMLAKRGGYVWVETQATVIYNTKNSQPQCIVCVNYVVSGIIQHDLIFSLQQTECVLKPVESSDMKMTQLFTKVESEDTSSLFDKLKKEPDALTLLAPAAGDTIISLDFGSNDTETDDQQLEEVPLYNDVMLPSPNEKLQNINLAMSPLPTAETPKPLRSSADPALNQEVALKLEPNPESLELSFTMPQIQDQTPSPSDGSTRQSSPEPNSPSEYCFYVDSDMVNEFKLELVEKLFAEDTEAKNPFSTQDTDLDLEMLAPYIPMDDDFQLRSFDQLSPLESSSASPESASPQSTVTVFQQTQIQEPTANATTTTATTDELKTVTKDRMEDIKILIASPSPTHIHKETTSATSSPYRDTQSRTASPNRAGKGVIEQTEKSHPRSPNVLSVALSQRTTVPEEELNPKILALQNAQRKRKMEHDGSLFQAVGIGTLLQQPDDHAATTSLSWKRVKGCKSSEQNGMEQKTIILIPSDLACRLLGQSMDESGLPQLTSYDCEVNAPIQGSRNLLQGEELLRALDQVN
Sequence of Heat shock factor protein 1 (Homo sapiens) (Q00613 whole entry, looked up, the tested form may be a part): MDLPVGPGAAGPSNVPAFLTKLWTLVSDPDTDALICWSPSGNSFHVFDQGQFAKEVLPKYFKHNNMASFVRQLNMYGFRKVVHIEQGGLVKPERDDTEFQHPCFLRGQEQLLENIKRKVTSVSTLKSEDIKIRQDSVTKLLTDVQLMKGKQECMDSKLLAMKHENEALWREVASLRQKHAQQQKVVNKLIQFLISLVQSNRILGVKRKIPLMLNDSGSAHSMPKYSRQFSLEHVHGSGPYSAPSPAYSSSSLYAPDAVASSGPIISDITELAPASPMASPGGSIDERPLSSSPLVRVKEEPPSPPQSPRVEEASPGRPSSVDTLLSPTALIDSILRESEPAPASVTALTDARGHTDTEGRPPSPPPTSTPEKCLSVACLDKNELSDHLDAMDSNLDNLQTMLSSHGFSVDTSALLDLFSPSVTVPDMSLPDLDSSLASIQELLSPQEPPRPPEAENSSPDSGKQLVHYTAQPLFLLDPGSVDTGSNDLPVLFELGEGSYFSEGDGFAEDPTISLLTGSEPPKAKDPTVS

As usually defined, the AC50 is the concentration at which the activity in the assay is half-maximal. `COc1ccccc1N=Nc1c(S(=O)(=O)O)cc2cc(S(=O)(=O)O)cc(NC(C)=O)c2c1O`: the result in [1], in assay [2], in assay [3], in assay [4], in assay [5] and in [6] was inactive. Moreover, the compound was called inactive in assay [7], in assay [8], in [9], in assay [10], in [12] and in assay [13]. The compound was classed as inactive in assay [14], in [15], in assay [16], in [17] and in assay [18]. Besides, the AC50 in [11] was 25.7 µM (active).

As for `Nc1ccc2c(O)cc(S(=O)(=O)O)cc2c1`, the compound was called inactive in assay [1], in [2], in assay [3], in assay [4], in assay [5] and in assay [6]. The result in [7], in [8], in assay [9], in assay [10], in [11] and in [19] was inactive. Moreover, the call in assay [12], in assay [13], in [14], in assay [16], in assay [17] and in assay [18] was inactive.

Consider `CCOC(=O)C1OC1c1ccccc1` (centres undefined), for which the compound was called inactive in [1], in assay [3], in assay [4], in assay [5], in [6] and in [7]. Moreover, the compound was called inactive in [8], in assay [9], in assay [10], in assay [11], in assay [12] and in [13]. For the same compound, the compound was classed as inactive in [14], in assay [15] and in assay [16]. Besides, the half-maximal activity concentration (AC50) was 33.5 µM (active) in assay [2], 21.6 µM (active) in assay [19] and 48 µM (active) in assay [18].
